Assay outcomes (PubChem BioAssay)
Compounds with a hit are over-represented: about 2.6% of the library has one in this group of screens.
NOTCH agonist: agonists of NOTCH signaling | NOTCH signaling luciferase reporter cells, luminescence | activation, % at 2.5 µM | 15,000 compounds, 0.4% hits; in the data active = activation above about 2.2%
TLR4 MyD88 blk: inhibitors of human TLR4-MyD88 binding. 16,000 compounds, 0.06% hits. Cell-based TLR4-MyD88 binding inhibition assay. O00206. inhibition, % at 10 µM; in the data active = inhibition above about 45%
S1P1 ag: S1P1 (human) receptor agonism; AID 1044; P21453; activation, % at 4.5 µM; 16,000 compounds, 1.5% hits; S1P1 agonist cell-based reporter assay; in the data active = activation above about 80%
rat GALR2 agon: GALR2 (rat) receptor agonism | 16,000 compounds, 0.5% hits | activation, % at 10 µM | cell-based GALR2 agonist screen | O08726; in the data active = activation above about 15%
Target sequence (O08726 whole entry, looked up): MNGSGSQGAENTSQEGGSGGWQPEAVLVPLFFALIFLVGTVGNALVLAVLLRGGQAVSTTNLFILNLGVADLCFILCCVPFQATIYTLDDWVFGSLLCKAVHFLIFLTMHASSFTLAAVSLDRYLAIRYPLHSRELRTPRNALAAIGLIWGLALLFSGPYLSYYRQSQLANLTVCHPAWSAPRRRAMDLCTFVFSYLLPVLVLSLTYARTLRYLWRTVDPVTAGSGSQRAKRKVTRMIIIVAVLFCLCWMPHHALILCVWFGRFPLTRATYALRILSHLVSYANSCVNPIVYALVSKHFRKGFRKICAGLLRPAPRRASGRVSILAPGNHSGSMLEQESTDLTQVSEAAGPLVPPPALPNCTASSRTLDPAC
Active calls of the source: *; . = not tested or not shown.

SMILES	NOTCH agonist	TLR4 MyD88 blk	S1P1 ag	rat GALR2 agon
O=C(Nc1ccc(-c2nc3ccccc3s2)cc1)Nc1cc(F)cc2c1OCOC2	-0.1	-48.3	-16.8	33.4*
O=C(O)c1ccc(OCc2ccccc2)cc1	-0.6	-4.0	-16.4	-2.0
OC(CN1CCN(Cc2c(F)cccc2Cl)CC1)Cn1ccc2ccccc21 (stereo not drawn)	2.7*	-6.7	8.7	-6.5
COC(=O)c1sc2ccccc2c1Cl	-0.6	13.5	107.5*	-2.6
COc1ccccc1N1CCN(CCCCNC(=O)c2ccc(Cl)cc2)CC1	-0.9	4.7	-1.0	-5.7
CS(=O)(=NS(=O)(=O)c1cccc2nsnc12)c1ccc(Cl)cc1 (stereo not drawn)	-0.1	9.5	8.1	-1.5
O=[N+]([O-])c1ccc(-c2ccc(-c3ccc([N+](=O)[O-])cc3)o2)cc1	-0.7	7.9	65.8	-14.4
CCC(=O)OC1CCC2(C)C(CCC3C4CC=C(C(C)=O)C4(C)CC(=O)C32)C1 (stereo not drawn)	-0.3	-4.3	-14.9	-8.1
O=C(Nc1ccc(-c2nc3ccccc3s2)cc1)c1ccc2c(c1)CCO2	-0.6	-24.3	-17.8	7.3
CCOC(=O)c1sc(N/N=C/c2cccs2)c2c1CC(C)(C)CC2=O	0.1	1.4	3.1	19.3*
Cc1cc(C)c2c(N)c(C(N)=O)sc2n1	0.1	-0.7	27.5	-3.0
Cc1noc(C)c1S(=O)(=O)N(Cc1ccccc1)C(C)C	-0.2	-5.8	3.3	47.0*
CSc1sc(C(=O)O)cc1S(=O)(=O)C(C)C	0.2	7.3	2.5	-3.1
Cc1cc(S(=O)(=O)Cc2ccc(NC(=O)C(Cl)(Cl)Cl)cc2)c(C)cc1Cl	-0.3	-3.7	5.0	16.3*
CC(=O)Nc1ccc(NC(=O)c2c(Cl)cccc2Cl)c(C)c1	1.1	-2.6	-1.6	41.2*
N#CC(CO)Cc1cc([N+](=O)[O-])ccc1N1CCCCC1 (stereo not drawn)	-0.3	1.3	94.9*	-7.4
Clc1ccc(COc2ccc(-c3noc(C4CC4)n3)cc2)cc1	-0.4	0.3	100.6*	-7.8
O=C1c2cccc3c(Sc4ccccc4)ccc(c23)C(=O)N1NCCO	0.0	-11.3	1.7	-1.0
Cc1c(C#N)c(O)[nH]c(=O)c1N=Nc1ccc([N+](=O)[O-])cc1	-0.1	-3.9	0.8	-5.5
Cc1cc(C)c(C(=O)Nc2cccnc2)c(CC(C)(C)C(=O)O)c1	-0.5	1.9	81.7*	-6.0
O=C(c1ccc(Cl)cc1)n1ccc(-c2cccc([N+](=O)[O-])c2)n1	0.0	4.1	-15.9	26.2*
Cc1ccc(S(=O)(=O)NC(=O)N2CCCN(c3nccc(C(F)(F)F)n3)CC2)cc1	-0.2	-1.6	13.4	-2.8
O=C(c1cccs1)N1CCc2ccccc2C1	-0.1	3.3	-1.6	34.0*
Cc1ccsc1/C=C/C(=O)O/N=C(\N)c1ccc(C(F)(F)F)cc1	-0.7	.	100.1*	-4.8
CNc1ccc(C(C)=O)cc1N	0.1	1.4	2.2	-0.5
SMILES	NOTCH agonist	TLR4 MyD88 blk	S1P1 ag	rat GALR2 agon
COC(=O)c1sc2ccccc2c1OC(=O)c1cccs1	-0.7	-3.2	23.0	-7.7
c1ccc(COc2ccc(CCC3OCCO3)cc2)cc1	0.1	9.7	31.2	15.0*
O=C1CCC2=C(CCCC2)N1c1ccccc1	0.4	45.2*	1.9	-7.7
Cc1c(C)c(C)c(CSCC(=O)N/N=C/c2ccncc2)c(C)c1C	-1.0	3.3	10.4	-6.7
CCCc1cnc(Oc2ncnc3cc(Cl)ccc23)nc1	-0.6	-1.6	-11.9	-4.3
Cc1cc(NC(=O)C(Cl)Cl)n(-c2ccccc2)n1	0.0	9.4	-11.7	-3.5
CCOC(=O)c1sc(N2CCCCC2)c2c1CC(C)(C)CC2=O	-0.7	2.5	-20.8	0.9
Cc1cc(NC(=O)CSc2n[nH]c(=O)n2-c2ccc3c(c2)OCCO3)n(-c2ccccc2)n1	2.2*	-5.8	-7.2	-6.8
NC(=O)c1sccc1NC(=O)C(F)(F)F	0.5	-1.5	-19.8	-7.9
O=[N+]([O-])c1ccc(-c2ccc(/C=N/NC(=S)NCC3CCCO3)o2)cc1 (stereo not drawn)	-0.4	50.1*	29.9	-6.4
COc1cc(C=N/C(C#N)=C(/C#N)NCC(C)(C)C)cc(Br)c1O	0.5	-17.2	-24.6	-1.1
CCOC(=O)c1sc(-c2ncc(C(F)(F)F)cc2OCC)nc1C	-0.3	3.0	3.5	-2.1
S=C(SCc1ncon1)N1CCCC1	-0.5	10.1	83.1*	-9.6
O=C(CSc1ccccn1)Nc1ccccc1Sc1nccc(C(F)(F)F)n1	-0.7	11.4	83.7*	-4.9
COc1ccc(NCCC#N)cc1	-0.6	8.2	-9.2	-4.3
CN(C)Nc1ccc([N+](=O)[O-])c(NN(C)C)c1C#N	-0.5	7.6	81.4*	-4.9
Cc1cc(C(=O)Nc2nc3ccc(Cl)cc3s2)nn1C	-0.7	9.9	102.5*	-4.1
O=[N+]([O-])c1ccc(SC2=NCCS2)c([N+](=O)[O-])c1	-0.8	-18.9	113.3*	-8.0
Cc1cn(CCC(=O)NCc2ccc3c(c2)OCO3)c2ccccc12	3.5*	-3.4	-9.2	-6.0
O=[N+]([O-])c1ccc(-c2cc3cc(Cl)ccc3o2)cc1	-0.4	7.0	14.8	-4.3
CCOC(=O)c1cc(C)nc(Sc2ccc(NC(C)=O)cc2)n1	-0.1	-7.4	-11.2	-0.1
COc1ccc(CCNC(=O)c2ccccc2)cc1OC	-0.1	-0.9	-7.3	-5.7
CSc1nc(-c2ccncc2)nc(N)c1C#N	-0.9	0.2	-10.9	-5.3
O=C1CNC(=S)N1Cc1cccs1	-0.2	12.9	97.7*	-3.3
Cn1nc(C(C)(C)C)cc1C(=O)NCc1ccc2c(c1)OCO2	-1.0	3.3	84.2*	0.2
SMILES	NOTCH agonist	TLR4 MyD88 blk	S1P1 ag	rat GALR2 agon
Cc1cc(N=Nc2cccc(C(F)(F)F)c2)ccc1N	0.8	-1.4	100.7*	-12.2
COc1ccc(CCNC(C#N)c2ccco2)cc1OC (stereo not drawn)	-0.1	3.9	105.0*	-12.0
O=[N+]([O-])c1ccc(SC2=NCCS2)nc1	-1.1	-0.6	29.5	1.8
Cc1nnsc1C(=O)Nc1ccccc1SCc1cccc(C(F)(F)F)c1	-0.1	9.3	88.2*	-10.8
Cc1c(N=Cc2ccc(-c3cccc([N+](=O)[O-])c3)o2)c(=O)n(-c2ccccc2)n1C	0.8	7.9	7.0	-2.9
O=C(Nc1ccc(-c2cnco2)cc1)c1csc([N+](=O)[O-])c1	-0.4	6.3	104.7*	-1.1
O=C(CSCCS(=O)(=O)c1ccc(Cl)cc1)N1CCCCC1	.	-6.7	16.3	-5.3
CCc1cccc(CC)c1NC(=O)NC(=O)c1c(OC)cccc1OC	-0.5	-3.9	-18.8	-8.3
O=[N+]([O-])c1ccc(C2=NN(c3ccccc3)C(c3ccco3)C2)cc1 (stereo not drawn)	-0.3	70.4*	74.5	-20.4
Cc1cc(C)c(C#N)c(Sc2c([N+](=O)[O-])ncn2C)n1	-0.5	-9.5	18.8	-6.3
Cc1cc(NC(=O)CN2CCOCC2)n(-c2ccccc2)n1	-0.3	-6.5	8.9	137.1*
O=C(/C=C/c1cccs1)NCCc1ccccc1	.	-10.5	-6.5	-3.9
N#CCCNc1ccc(N=Nc2ccc(Cl)cc2)cc1	-0.5	13.8	103.8*	2.0
O=C1NC(=S)S/C1=C\c1cc([N+](=O)[O-])ccc1Sc1ccc(C(F)(F)F)cn1	-0.2	0.3	108.1*	-3.4
